The supplement of paper PMC10849652
About 7,900 targets were measured; listed, in parts, are those with a hit and a random draw of the rest. About 0.6% of all pairs of compound and target were hits. Unmarked numbers belong to inactive results.

Compound: CC1=NC(=CC=C1)C2=C(N=C(N2)C(C)(C)C)C3=CC4=NC=CN=C4C=C3
Assay: log2 fold change, soluble protein after heating vs DMSO (PISA); higher = thermal stabilisation; K562 cells, 10 uM, 30 min; active = over 0.2 and 3.5 SD of the protein, either way, in both replicates (recomputed)
Procedure, shortened: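 Values are thermal stability changes relative to control samples and are taken from duplicates. They are stated as log2 fold changes. Before quantification by TMTpro 16plex LC-MS/MS with equalised channel sums, K562 cells at 2×10^6 cells/mL were treated with 10 μM compound for 30 min, heated in aliquots for 3 min across 48°C-58°C, pooled, extracted in PBS with 0.5% NP-40 at 4°C, and centrifuged at 21,000xg for 90 min to give the soluble supernatant.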

Chain of UniProt Q14157 (Q14157 whole entry, looked up): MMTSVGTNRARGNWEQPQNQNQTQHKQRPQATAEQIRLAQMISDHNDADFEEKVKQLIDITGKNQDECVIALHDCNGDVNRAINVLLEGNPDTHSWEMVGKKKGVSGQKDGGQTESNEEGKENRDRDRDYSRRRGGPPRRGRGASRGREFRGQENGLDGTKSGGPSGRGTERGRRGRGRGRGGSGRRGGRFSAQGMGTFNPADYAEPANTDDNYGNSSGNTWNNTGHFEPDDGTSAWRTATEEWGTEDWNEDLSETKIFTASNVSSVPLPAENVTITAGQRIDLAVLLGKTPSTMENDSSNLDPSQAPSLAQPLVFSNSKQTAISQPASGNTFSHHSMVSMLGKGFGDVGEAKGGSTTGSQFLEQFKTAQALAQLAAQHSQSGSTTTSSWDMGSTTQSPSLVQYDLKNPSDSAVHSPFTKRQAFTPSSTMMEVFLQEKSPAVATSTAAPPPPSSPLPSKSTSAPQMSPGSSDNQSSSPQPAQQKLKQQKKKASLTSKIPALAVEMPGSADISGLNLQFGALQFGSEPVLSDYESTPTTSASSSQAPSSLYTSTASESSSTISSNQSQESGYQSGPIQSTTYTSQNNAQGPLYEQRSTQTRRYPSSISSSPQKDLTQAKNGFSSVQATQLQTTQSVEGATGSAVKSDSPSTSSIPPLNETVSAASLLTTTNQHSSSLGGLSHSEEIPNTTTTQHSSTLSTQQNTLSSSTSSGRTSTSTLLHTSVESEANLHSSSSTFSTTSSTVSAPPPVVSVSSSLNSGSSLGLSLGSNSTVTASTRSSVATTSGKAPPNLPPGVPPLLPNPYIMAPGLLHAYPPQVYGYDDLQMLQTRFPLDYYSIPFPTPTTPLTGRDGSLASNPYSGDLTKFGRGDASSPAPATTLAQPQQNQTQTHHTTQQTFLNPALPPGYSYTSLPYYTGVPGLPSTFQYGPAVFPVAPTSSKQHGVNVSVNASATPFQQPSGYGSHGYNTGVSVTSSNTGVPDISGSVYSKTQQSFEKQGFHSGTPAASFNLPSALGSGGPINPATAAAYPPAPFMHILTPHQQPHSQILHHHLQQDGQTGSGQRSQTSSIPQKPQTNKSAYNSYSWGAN
Chain of UniProt Q13263 (Q13263 whole entry, looked up): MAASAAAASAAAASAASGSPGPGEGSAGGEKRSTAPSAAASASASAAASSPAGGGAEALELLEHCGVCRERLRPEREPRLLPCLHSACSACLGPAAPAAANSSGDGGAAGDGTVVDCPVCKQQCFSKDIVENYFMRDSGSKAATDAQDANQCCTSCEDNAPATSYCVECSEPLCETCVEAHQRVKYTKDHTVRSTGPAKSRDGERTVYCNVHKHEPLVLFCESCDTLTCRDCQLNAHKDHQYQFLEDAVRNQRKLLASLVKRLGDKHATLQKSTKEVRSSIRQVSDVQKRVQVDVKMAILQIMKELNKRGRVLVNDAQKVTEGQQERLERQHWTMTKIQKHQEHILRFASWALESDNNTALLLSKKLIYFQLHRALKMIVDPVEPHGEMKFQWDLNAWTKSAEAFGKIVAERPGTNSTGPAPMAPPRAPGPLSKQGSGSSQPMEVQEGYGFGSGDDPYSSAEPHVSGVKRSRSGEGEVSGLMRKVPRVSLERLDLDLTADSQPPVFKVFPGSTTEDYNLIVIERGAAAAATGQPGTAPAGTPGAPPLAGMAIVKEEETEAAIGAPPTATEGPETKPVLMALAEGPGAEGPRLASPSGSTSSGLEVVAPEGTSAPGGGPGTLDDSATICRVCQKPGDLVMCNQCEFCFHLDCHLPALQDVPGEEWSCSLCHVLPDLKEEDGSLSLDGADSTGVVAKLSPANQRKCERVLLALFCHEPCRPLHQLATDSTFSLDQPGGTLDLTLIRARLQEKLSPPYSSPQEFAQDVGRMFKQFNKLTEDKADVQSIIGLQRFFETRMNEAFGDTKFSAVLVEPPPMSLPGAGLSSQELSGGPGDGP
Chain of UniProt Q99757 (Q99757 whole entry, looked up): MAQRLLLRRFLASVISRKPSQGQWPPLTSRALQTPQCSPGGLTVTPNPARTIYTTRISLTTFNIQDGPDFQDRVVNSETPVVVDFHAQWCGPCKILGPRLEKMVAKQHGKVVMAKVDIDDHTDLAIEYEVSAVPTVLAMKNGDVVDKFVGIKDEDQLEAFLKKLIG
Chain of UniProt P26368 (P26368 whole entry, looked up): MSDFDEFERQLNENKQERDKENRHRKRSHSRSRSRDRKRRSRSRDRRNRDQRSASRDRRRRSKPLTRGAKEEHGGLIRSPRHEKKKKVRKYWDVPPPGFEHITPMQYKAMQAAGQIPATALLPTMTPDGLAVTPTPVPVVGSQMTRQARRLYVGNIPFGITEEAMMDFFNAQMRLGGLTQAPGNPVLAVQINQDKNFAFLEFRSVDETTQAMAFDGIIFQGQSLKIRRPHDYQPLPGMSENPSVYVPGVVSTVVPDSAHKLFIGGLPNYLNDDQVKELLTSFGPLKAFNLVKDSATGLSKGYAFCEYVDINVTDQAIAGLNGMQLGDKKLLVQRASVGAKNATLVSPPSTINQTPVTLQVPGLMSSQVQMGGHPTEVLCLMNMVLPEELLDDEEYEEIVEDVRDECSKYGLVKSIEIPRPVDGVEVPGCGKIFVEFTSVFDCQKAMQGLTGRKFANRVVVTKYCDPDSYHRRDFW
Chain of UniProt Q9HAD4 (Q9HAD4 whole entry, looked up): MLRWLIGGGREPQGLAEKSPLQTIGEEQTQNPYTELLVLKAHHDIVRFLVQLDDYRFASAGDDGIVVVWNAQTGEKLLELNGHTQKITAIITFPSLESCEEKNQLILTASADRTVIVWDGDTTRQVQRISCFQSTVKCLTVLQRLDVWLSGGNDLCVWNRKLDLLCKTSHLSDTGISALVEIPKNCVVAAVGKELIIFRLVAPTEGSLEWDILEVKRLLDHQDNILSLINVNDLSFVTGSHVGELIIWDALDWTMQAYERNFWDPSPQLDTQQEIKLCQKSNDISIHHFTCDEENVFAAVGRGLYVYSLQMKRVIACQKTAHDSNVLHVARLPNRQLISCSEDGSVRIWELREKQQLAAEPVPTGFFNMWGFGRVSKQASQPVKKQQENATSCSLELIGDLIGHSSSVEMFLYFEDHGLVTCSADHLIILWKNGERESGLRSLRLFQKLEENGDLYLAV
Chain of UniProt Q86Y07 (Q86Y07 whole entry, looked up): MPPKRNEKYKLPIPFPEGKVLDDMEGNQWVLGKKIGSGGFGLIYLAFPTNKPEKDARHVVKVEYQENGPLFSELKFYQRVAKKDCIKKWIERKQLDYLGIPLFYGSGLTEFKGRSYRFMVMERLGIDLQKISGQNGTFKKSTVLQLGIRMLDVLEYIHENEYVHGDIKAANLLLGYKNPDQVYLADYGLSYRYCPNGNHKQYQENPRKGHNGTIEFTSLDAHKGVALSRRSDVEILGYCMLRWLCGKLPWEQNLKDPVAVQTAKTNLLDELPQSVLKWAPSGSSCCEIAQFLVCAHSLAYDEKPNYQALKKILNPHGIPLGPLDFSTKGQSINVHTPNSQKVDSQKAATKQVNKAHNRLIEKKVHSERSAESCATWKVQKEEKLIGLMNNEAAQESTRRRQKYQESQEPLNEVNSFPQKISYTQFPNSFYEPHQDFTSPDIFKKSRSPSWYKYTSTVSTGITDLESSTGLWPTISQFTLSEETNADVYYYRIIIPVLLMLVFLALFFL
Chain of UniProt Q9Y4E8 (Q9Y4E8 whole entry, looked up): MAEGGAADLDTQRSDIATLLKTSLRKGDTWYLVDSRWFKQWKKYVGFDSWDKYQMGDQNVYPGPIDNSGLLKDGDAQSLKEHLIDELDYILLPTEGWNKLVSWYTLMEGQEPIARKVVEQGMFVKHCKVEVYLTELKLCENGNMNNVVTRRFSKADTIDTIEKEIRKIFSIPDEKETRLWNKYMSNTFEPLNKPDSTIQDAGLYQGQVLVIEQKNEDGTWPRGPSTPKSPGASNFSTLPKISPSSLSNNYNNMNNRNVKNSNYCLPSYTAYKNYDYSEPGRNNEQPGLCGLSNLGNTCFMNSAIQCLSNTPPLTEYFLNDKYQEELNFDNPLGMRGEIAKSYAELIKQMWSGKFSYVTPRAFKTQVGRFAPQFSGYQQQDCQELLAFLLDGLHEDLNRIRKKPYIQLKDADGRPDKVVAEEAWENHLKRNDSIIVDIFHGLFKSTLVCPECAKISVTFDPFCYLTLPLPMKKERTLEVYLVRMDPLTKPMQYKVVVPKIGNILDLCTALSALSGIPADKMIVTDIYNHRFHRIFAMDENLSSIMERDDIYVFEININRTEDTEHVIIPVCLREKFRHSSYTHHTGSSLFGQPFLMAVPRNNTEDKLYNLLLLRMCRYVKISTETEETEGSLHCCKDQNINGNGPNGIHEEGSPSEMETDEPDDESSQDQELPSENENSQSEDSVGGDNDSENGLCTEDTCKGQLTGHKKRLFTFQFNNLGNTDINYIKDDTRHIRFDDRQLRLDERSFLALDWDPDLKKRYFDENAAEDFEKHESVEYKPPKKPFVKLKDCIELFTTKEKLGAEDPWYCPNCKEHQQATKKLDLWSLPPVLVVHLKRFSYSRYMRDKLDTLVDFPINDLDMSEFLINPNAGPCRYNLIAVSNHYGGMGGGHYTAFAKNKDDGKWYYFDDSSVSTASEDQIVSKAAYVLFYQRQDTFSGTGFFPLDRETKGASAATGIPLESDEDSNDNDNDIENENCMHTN
Chain of UniProt Q16763 (Q16763 whole entry, looked up): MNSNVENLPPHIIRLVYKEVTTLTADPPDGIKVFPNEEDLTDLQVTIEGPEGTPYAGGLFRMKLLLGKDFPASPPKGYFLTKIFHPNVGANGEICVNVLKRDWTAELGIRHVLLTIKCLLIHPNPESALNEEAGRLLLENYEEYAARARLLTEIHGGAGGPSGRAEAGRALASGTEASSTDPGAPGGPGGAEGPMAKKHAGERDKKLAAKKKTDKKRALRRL
Chain of UniProt Q9BTX3 (Q9BTX3 whole entry, looked up): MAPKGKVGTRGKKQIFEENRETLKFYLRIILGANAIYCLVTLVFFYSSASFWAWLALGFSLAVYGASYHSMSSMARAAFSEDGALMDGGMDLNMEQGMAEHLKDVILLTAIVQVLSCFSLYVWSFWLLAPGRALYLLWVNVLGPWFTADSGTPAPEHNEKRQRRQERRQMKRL
Chain of UniProt Q9UDW1 (Q9UDW1 whole entry, looked up): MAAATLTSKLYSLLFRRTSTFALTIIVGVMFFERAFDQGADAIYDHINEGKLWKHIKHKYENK

With WDHD1 (UniProt O75717) as the target, how does the log2 fold change read?
The log2 fold change was 0.072.

TOMM5 isoform 2 (UniProt Q8N4H5) was tested. Which log2 fold change did it give?
The log2 fold change was 0.084.

For WDR41 (UniProt Q9HAD4), which log2 fold change is on record?
Its log2 fold change is 0.001.

How did the log2 fold change turn out when XPO5 (UniProt Q9HAV4) was run?
Its log2 fold change is 0.031.

Which log2 fold change does the source give for VARS2, A0A0G2JL52 here?
The log2 fold change was 0.012.

How did the log2 fold change turn out when WNK1 isoform 7 (UniProt Q9H4A3) was run?
The log2 fold change was -0.019.

For TRIM28 (UniProt Q13263), which log2 fold change is on record?
Its log2 fold change is 0.041.

WRB (UniProt O00258) was tested. Which log2 fold change did it give?
Its log2 fold change is -0.023.

UBR2 (UniProt Q8IWV8) was tested. Which log2 fold change did it give?
The log2 fold change was -0.03.

UBE2S (UniProt Q16763) was tested. Which log2 fold change did it give?
Its log2 fold change is 0.009.

Which log2 fold change does the source give for VPS13B (UniProt Q7Z7G8) here?
The log2 fold change was 0.057.

For TRMT10C (UniProt Q7L0Y3), which log2 fold change is on record?
Its log2 fold change is 0.007.

How did the log2 fold change turn out when XPNPEP3 (UniProt Q9NQH7) was run?
The log2 fold change was 0.017.

How did the log2 fold change turn out when TMEM189-UBE2V1 (UniProt I3L0A0) was run?
Its log2 fold change is -0.003.

With USP15 (UniProt Q9Y4E8) as the target, how does the log2 fold change read?
The log2 fold change was 0.027.

How did the log2 fold change turn out when VWA8 (UniProt A3KMH1) was run?
The log2 fold change was 0.019.

How did the log2 fold change turn out when TUBAL3 (UniProt A6NHL2) was run?
The log2 fold change was 0.094.

Which log2 fold change does the source give for XPO1 (UniProt O14980) here?
The log2 fold change was 0.081.

Which log2 fold change does the source give for U2AF2 (UniProt P26368) here?
The log2 fold change was 0.047.

Which log2 fold change does the source give for WDR47 (UniProt O94967) here?
The log2 fold change was 0.127.

Which log2 fold change does the source give for U2AF1 isoform 2 (UniProt Q01081) here?
Its log2 fold change is 0.091.

With XPNPEP1 isoform 3 (UniProt Q9NQW7) as the target, how does the log2 fold change read?
The log2 fold change was 0.036.

Which log2 fold change does the source give for UBA1 (UniProt P22314) here?
The log2 fold change was 0.006.

With WDR4 (UniProt P57081) as the target, how does the log2 fold change read?
Its log2 fold change is 0.104.

How did the log2 fold change turn out when VPS35L (UniProt Q7Z3J2) was run?
The log2 fold change was -0.022.

Which log2 fold change does the source give for UBA6 here?
Its log2 fold change is 0.02.

How did the log2 fold change turn out when UQCR10 (UniProt Q9UDW1) was run?
The log2 fold change was -0.014.

For TRAPPC11 (UniProt Q7Z392), which log2 fold change is on record?
Its log2 fold change is -0.053.

With TXN2 (UniProt Q99757) as the target, how does the log2 fold change read?
Its log2 fold change is 0.036.

For UBAP2L isoform 1 (UniProt Q14157), which log2 fold change is on record?
Its log2 fold change is 0.025.

With TMEM208 (UniProt Q9BTX3) as the target, how does the log2 fold change read?
Its log2 fold change is -0.022.

For UBAP2L isoform 5 (UniProt Q14157), which log2 fold change is on record?
The log2 fold change was 0.013.

With TXNIP (UniProt Q9H3M7) as the target, how does the log2 fold change read?
Its log2 fold change is 0.034.

Which log2 fold change does the source give for VRK2 (UniProt Q86Y07) here?
Its log2 fold change is 0.015.

How did the log2 fold change turn out when WDR61 (UniProt Q9GZS3) was run?
The log2 fold change was -0.027.

For USP48 isoform 8 (UniProt Q86UV5), which log2 fold change is on record?
Its log2 fold change is 0.119.
